Test results published in PubChem BioAssay AID1159580 (chemical genetic matrix, 2015).
Among all 5,500 compounds or so, about 2,000 (36%) were called active. Roughly 18% stayed inconclusive and do not appear here. Rule as the data show it: active = normalized growth mostly below about 0.91 (no sharp cut-off); inconclusive = no clear call, values can overlap the other calls; inactive = mostly above about 0.92. This is one part of the list.

Assay: chemical genetic growth profiling, strain panel (AID 1159580);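 also: tested at 20 µM; growth read once vehicle control cultures reached saturation at 30 °C; 1 = growth at the plate median or of vehicle wells; lower values mean less growth of the strain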
Conditions: growth OD

Measured: normalized growth

COc1ccc(-c2cc(=O)c3c(OC)cc(OC)cc3o2)cc1
inactive: S. cerevisiae deletion strains, locus YAL013W, strain DEP1, active compounds read low 0.981 | S. cerevisiae deletion strains, locus YBR021W, strain FUR4, active compounds read low 0.903 | S. cerevisiae deletion strains, locus YBR229C, strain ROT2, active compounds read low 1 | S. cerevisiae deletion strains, locus YCL029C, strain bik1, active compounds read low 1.01 | S. cerevisiae deletion strains, locus YDL035C, strain GPR1, active compounds read low 0.981 | S. cerevisiae deletion strains, locus YDL074C, strain BRE1, active compounds read low 0.905 | S. cerevisiae deletion strains, locus YDL101C, strain DUN1, active compounds read low 0.988 | S. cerevisiae deletion strains, locus YDL134C, strain PPH21, active compounds read low 0.984 | S. cerevisiae deletion strains, locus YDL185W, strain tfp1, active compounds read low 0.996 | S. cerevisiae deletion strains, locus YDL192W, strain arf1, active compounds read low 0.986 | S. cerevisiae deletion strains, locus YDR101C, strain arx1, active compounds read low 0.977 | S. cerevisiae deletion strains, locus YDR150W, strain NUM1, active compounds read low 1 | S. cerevisiae deletion strains, locus YDR162C, strain NBP2, active compounds read low 0.944 | S. cerevisiae deletion strains, locus YDR318W, strain mcm21, active compounds read low 0.973 | S. cerevisiae deletion strains, locus YDR388W, active compounds read low 0.99 | S. cerevisiae deletion strains, locus YDR502C, strain sam2, active compounds read low 0.963 | S. cerevisiae deletion strains, locus YEL061C, strain CIN8, active compounds read low 0.997 | S. cerevisiae deletion strains, locus YER110C, active compounds read low 1.02 | S. cerevisiae deletion strains, locus YER155C, strain BEM2, active compounds read low 0.993 | S. cerevisiae deletion strains, locus YER167W, strain BCK2, active compounds read low 0.989 | S. cerevisiae deletion strains, locus YGL078C, strain dbp3, active compounds read low 1 | S. cerevisiae deletion strains, locus YGL086W, strain mad1, active compounds read low 1 | S. cerevisiae deletion strains, locus YGL248W, strain PDE1, active compounds read low 0.988 | S. cerevisiae deletion strains, locus YGR078C, strain PAC10, active compounds read low 0.948 | S. cerevisiae deletion strains, locus YGR135W, strain pre9, active compounds read low 0.926 | S. cerevisiae deletion strains, locus YGR229C, strain SMI1, active compounds read low 0.873 | S. cerevisiae deletion strains, locus YGR252W, strain gcn5, active compounds read low 0.834 | S. cerevisiae deletion strains, locus YHR030C, strain SLT2, active compounds read low 0.997 | S. cerevisiae deletion strains, locus YHR079C, strain IRE1 (second series), active compounds read low 0.979 | S. cerevisiae deletion strains, locus YHR094C, strain hxt1, active compounds read low 1.01 | S. cerevisiae deletion strains, locus YHR129C, strain ARP1, active compounds read low 0.99 | S. cerevisiae deletion strains, locus YHR200W, strain rpn10, active compounds read low 0.992 | S. cerevisiae deletion strains, locus YIL066C, strain RNR3, active compounds read low 0.965 | S. cerevisiae deletion strains, locus YIL073C, strain SPO22, active compounds read low 0.983 | S. cerevisiae deletion strains, locus YIL125W, strain kgd1, active compounds read low 1.01 | S. cerevisiae deletion strains, locus YIR030C, strain dcg1, active compounds read low 0.993 | S. cerevisiae deletion strains, locus YJL095W, strain BCK1, active compounds read low 0.888 | S. cerevisiae deletion strains, locus YJL134W, strain LCB3, active compounds read low 0.994 | S. cerevisiae deletion strains, locus YJL168C, strain set2, active compounds read low 0.998 | S. cerevisiae deletion strains, locus YJL187C, strain SWE1 (second series), active compounds read low 0.957 | S. cerevisiae deletion strains, locus YJR043C, strain POL32, active compounds read low 0.983 | S. cerevisiae deletion strains, locus YJR075W, strain HOC1, active compounds read low 0.968 | S. cerevisiae deletion strains, locus YKL009W, strain mrt4, active compounds read low 0.987 | S. cerevisiae deletion strains, locus YKL068W, active compounds read low 1.01 | S. cerevisiae deletion strains, locus YKL085W, strain MDH1 (second series), active compounds read low 1.01 | S. cerevisiae deletion strains, locus YKL085W, strain MDH1, active compounds read low 1.01 | S. cerevisiae deletion strains, locus YKL190W, strain CNB1, active compounds read low 0.996 | S. cerevisiae deletion strains, locus YKR001C, strain vps1, active compounds read low 0.996 | S. cerevisiae deletion strains, locus YLR039C, strain RIC1, active compounds read low 1.03 | S. cerevisiae deletion strains, locus YLR058C, strain SHM2, active compounds read low 0.988 | S. cerevisiae deletion strains, locus YLR102C, strain apc9, active compounds read low 0.998 | S. cerevisiae deletion strains, locus YLR262C, strain YPT6, active compounds read low 1.02 | S. cerevisiae deletion strains, locus YLR268W, strain sec22, active compounds read low 0.95 | S. cerevisiae deletion strains, locus YLR330W, strain CHS5, active compounds read low 0.999 | S. cerevisiae deletion strains, locus YLR342W, strain FKS1 (second series), active compounds read low 0.951 | S. cerevisiae deletion strains, locus YLR371W, strain rom2, active compounds read low 1.01 | S. cerevisiae deletion strains, locus YLR418C, strain cdc73, active compounds read low 0.869 | S. cerevisiae deletion strains, locus YML016C, strain PPZ1, active compounds read low 1 | S. cerevisiae deletion strains, locus YML032C, strain rad52, active compounds read low 0.969 | S. cerevisiae deletion strains, locus YML124C, strain tub3, active compounds read low 1 | S. cerevisiae deletion strains, locus YMR078C, strain ctf18, active compounds read low 0.988 | S. cerevisiae deletion strains, locus YMR223W, strain ubp8, active compounds read low 0.972 | S. cerevisiae deletion strains, locus YMR263W, strain SAP30, active compounds read low 0.95 | S. cerevisiae deletion strains, locus YMR307W, strain GAS1, active compounds read low 0.839 | S. cerevisiae deletion strains, locus YNL067W, strain RPL9B, active compounds read low 0.962 | S. cerevisiae deletion strains, locus YNL128W, strain TEP1, active compounds read low 0.981 | S. cerevisiae deletion strains, locus YNL153C, strain GIM3, active compounds read low 0.955 | S. cerevisiae deletion strains, locus YNL233W, strain BNI4, active compounds read low 0.923 | S. cerevisiae deletion strains, locus YNL250W, strain rad50, active compounds read low 1.01 | S. cerevisiae deletion strains, locus YNL271C, strain bni1, active compounds read low 1.02 | S. cerevisiae deletion strains, locus YNL298W, strain CLA4, active compounds read low 1 | S. cerevisiae deletion strains, locus YNL307C, strain MCK1, active compounds read low 0.93 | S. cerevisiae deletion strains, locus YNL322C, strain KRE1, active compounds read low 1.01 | S. cerevisiae deletion strains, locus YNR052C, strain pop2, active compounds read low 0.995 | S. cerevisiae deletion strains, locus YOL006C, strain TOP1, active compounds read low 0.858 | S. cerevisiae deletion strains, locus YOL012C, strain htz1 1.8 | S. cerevisiae deletion strains, locus YOL147C, strain pex11, active compounds read low 0.989 | S. cerevisiae deletion strains, locus YOR061W, strain CKA2, active compounds read low 0.999 | S. cerevisiae deletion strains, locus YOR069W, strain VPS5, active compounds read low 1 | S. cerevisiae deletion strains, locus YOR136W, strain idh2, active compounds read low 0.996 | S. cerevisiae deletion strains, locus YOR144C, strain elg1, active compounds read low 1 | S. cerevisiae deletion strains, locus YOR184W, strain ser1, active compounds read low 0.967 | S. cerevisiae deletion strains, locus YOR316C, strain cot1, active compounds read low 1 | S. cerevisiae deletion strains, locus YPL055C, strain LGE1, active compounds read low 0.92 | S. cerevisiae deletion strains, locus YPL241C, strain CIN2, active compounds read low 0.996 | S. cerevisiae deletion strains, locus YPR119W, strain clb2, active compounds read low 1 | S. cerevisiae deletion strains, locus YPR141C, strain kar3, active compounds read low 1.01 | S. cerevisiae deletion strains, locus YPR163C, strain tif3, active compounds read low 0.971 | S. cerevisiae deletion strains, locus YPR167C, strain met16, active compounds read low 1 | S. cerevisiae deletion strains, strain wtn01, active compounds read low 0.963 | S. cerevisiae strains, strain wild type, active compounds read low 0.992
